Source: PubChem BioAssay (EPA / NIEHS)
Where “and” joins values, the source holds several entries; their conditions need not be identical. Equal entries are not always repeated. Inconclusive results are not listed. Calls of active or inactive are those of the source. The calls were made as follows, unless noted: active = hit-call score of the fitted dose curve at least 0.9, where 1 is the maximum; inactive = score below 0.9.

Assays:
[1] = biological target: human Retinoic Acid Receptor gamma (RARg), RARG (gene 5916) (UniProt P13631); experiment: ATG_RARg_TRANS: Attagene TRANS-FACTORIAL HepG2 Assay for human Retinoic Acid Receptor gamma (RARg) (AID 2283009; active = hit-call score of the fitted dose curve at least 0.9, where 1 is the maximum)
human Retinoic Acid Receptor gamma (RARg), RARG (gene 5916), sequence (P13631 whole entry, looked up, the tested form may be a part): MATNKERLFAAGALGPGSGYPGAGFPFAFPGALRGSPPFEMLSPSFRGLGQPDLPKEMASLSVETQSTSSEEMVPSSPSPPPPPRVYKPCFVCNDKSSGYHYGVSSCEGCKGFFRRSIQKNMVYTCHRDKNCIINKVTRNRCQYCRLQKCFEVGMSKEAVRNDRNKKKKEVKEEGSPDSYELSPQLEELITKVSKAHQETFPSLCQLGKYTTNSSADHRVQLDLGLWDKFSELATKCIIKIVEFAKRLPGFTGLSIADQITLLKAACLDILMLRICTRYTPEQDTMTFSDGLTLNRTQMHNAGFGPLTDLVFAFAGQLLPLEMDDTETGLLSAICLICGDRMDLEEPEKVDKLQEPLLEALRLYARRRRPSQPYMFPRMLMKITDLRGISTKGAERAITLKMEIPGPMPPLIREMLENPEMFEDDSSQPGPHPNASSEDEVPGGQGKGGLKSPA
Method in brief: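 Gain-of-signal relative to DMSO is reported from fluorescent capillary electrophoresis of RT-PCR reporter products. These came from HepG2 cells expressing transfected RARg-GAL4 chimeras with UAS reporters, harvested 24 h after dosing.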

[2] = biological target: human RAR-related Orphan Receptor beta (RORb), RORB (gene 6096) (UniProt Q92753); experiment: ATG_RORb_TRANS: Attagene TRANS-FACTORIAL HepG2 Assay for human RAR-related Orphan Receptor beta (RORb) (AID 2283010; active = hit-call score of the fitted dose curve at least 0.9, where 1 is the maximum)
human RAR-related Orphan Receptor beta (RORb), RORB (gene 6096), sequence (Q92753 whole entry, looked up, the tested form may be a part): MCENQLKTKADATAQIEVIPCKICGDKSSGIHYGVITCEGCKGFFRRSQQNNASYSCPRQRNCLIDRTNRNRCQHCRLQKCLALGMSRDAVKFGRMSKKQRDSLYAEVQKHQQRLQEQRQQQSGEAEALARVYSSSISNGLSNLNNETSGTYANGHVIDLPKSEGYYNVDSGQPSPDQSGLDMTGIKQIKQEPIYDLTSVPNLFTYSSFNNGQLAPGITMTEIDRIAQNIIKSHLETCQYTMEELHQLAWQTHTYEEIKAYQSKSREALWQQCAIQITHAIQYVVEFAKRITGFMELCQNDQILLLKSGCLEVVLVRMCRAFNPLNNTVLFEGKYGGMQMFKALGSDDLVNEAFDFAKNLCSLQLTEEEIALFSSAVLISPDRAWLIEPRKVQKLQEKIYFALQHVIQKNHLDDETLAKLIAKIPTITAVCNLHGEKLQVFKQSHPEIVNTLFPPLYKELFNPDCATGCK
Method in brief: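 Multiplexed transcription-factor reporter assay: HepG2 cells transiently carrying NR-Gal4/GAL4-UAS constructs, 24 h treatment, mRNA quantified by RT-PCR plus capillary electrophoresis fluorescence; activity scored as induction over DMSO.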

[3] = biological target: human RAR-related Orphan Receptor gamma (RORg), RORC (gene 6097) (UniProt P51449); experiment: ATG_RORg_TRANS: Attagene TRANS-FACTORIAL HepG2 Assay for human RAR-related Orphan Receptor gamma (RORg) (AID 2283011; active = hit-call score of the fitted dose curve at least 0.9, where 1 is the maximum)
human RAR-related Orphan Receptor gamma (RORg), RORC (gene 6097), sequence (P51449 whole entry, looked up, the tested form may be a part): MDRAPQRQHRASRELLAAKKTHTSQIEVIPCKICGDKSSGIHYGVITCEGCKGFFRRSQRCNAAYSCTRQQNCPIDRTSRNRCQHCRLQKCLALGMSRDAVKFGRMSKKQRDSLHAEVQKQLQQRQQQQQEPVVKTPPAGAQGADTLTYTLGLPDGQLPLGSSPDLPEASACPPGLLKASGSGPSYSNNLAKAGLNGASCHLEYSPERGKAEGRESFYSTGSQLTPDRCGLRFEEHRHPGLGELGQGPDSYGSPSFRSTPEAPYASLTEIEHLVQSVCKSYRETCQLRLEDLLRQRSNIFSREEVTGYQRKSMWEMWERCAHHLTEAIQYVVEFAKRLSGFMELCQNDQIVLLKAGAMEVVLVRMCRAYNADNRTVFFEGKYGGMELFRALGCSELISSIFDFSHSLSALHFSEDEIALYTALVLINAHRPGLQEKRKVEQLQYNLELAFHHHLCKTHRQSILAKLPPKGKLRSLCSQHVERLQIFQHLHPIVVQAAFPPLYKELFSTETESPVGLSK
Method in brief: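 HepG2 cells transiently transfected with GAL4-UAS reporter units and chimeric RORg-Gal4 construct; after 24 h chemical exposure, reporter mRNA measured by RT-PCR with fluorescent capillary electrophoresis, gain of signal fitted against DMSO.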

[4] = read-out: E-selectin (Homo sapiens) (UniProt P16581); experiment: BSK_3C_Eselectin: BioMAP Diversity Plus: 3C Assay for Eselectin Biomarker Activity (AID 2283015); conditions: primary human endothelial cells (HUVEC); actives raise or lower the signal
Method in brief: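 Primary human umbilical vein endothelial cells (3C system), read 24 h after compound addition; E-selectin measured by ELISA. Bidirectional curve fitting against DMSO baseline; cytotoxicity by parallel SRB total-protein staining.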

[5] = read-out: Interleukin-1 alpha (IL1a), IL1A (gene 3552); experiment: BSK_BE3C_IL1a: BioMAP Diversity Plus: BE3C Assay for Interleukin-1 alpha (IL1a) Biomarker Activity (AID 2283016); conditions: primary human bronchial epithelial cells; actives raise or lower the signal
Method in brief: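 Measured in human lung primary bronchial epithelial cells: IL-1a by ELISA at 24 h after dosing, with bidirectional fitting against DMSO.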

[6] = read-out: Monocyte Chemoattractant Protein-1 (MCP1), CCL2 (gene 6347); experiment: BSK_3C_MCP1: BioMAP Diversity Plus: 3C Assay for Monocyte Chemoattractant Protein-1 (MCP1) Biomarker Activity (AID 2283017); conditions: primary human endothelial cells (HUVEC); actives raise or lower the signal
Method in brief: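 Human umbilical vein endothelial cells (3C system) exposed to chemicals for 24 h; MCP-1 quantified by ELISA against the DMSO baseline with bidirectional fitting, and parallel SRB staining used to assess cytotoxicity.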

[7] = read-out: Monocyte Chemoattractant Protein-1 (MCP1), CCL2 (gene 6347); experiment: BSK_4H_MCP1: BioMAP Diversity Plus: 4H Assay for Monocyte Chemoattractant Protein-1 (MCP1) Biomarker Activity (AID 2283018); conditions: primary human endothelial cells (HUVEC); actives raise or lower the signal
Method in brief: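 Primary human umbilical vein endothelium is exposed to chemical for 24 h before MCP-1 is assayed by ELISA. Concentration-response fitted bidirectionally relative to DMSO.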

[8] = biological target: Retinoic acid receptor RXR-alpha (Homo sapiens) (UniProt P19793); experiment: ATG_RXRa_TRANS: Attagene TRANS-FACTORIAL HepG2 Assay for human Retinoid X Receptor alpha (RXRa) (AID 2283012; active = hit-call score of the fitted dose curve at least 0.9, where 1 is the maximum)
Retinoic acid receptor RXR-alpha (Homo sapiens), sequence (P19793 whole entry, looked up, the tested form may be a part): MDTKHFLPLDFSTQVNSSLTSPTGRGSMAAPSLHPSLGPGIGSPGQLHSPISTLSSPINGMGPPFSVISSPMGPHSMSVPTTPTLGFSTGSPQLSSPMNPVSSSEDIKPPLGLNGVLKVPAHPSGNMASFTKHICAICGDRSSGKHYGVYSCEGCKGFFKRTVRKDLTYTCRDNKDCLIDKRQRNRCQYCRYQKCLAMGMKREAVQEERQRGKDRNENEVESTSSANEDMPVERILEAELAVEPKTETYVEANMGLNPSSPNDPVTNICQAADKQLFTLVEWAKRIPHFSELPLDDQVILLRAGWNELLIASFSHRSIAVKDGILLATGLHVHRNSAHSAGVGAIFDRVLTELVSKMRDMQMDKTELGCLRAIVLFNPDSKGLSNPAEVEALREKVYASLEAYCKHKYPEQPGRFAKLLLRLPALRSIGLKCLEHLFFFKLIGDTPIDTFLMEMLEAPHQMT
Method in brief: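 Chimeric NR-GAL4 trans-activation in HepG2, 24 h treatment; reporter transcripts quantified by fluorescence on capillary electrophoresis, analysed for upward change from DMSO.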

[9] = biological target: human Retinoid X Receptor beta (RXRb), RXRB (gene 6257) (UniProt P28702); experiment: ATG_RXRb_TRANS: Attagene TRANS-FACTORIAL HepG2 Assay for human Retinoid X Receptor beta (RXRb) (AID 2283013; active = hit-call score of the fitted dose curve at least 0.9, where 1 is the maximum)
human Retinoid X Receptor beta (RXRb), RXRB (gene 6257), sequence (P28702 whole entry, looked up, the tested form may be a part): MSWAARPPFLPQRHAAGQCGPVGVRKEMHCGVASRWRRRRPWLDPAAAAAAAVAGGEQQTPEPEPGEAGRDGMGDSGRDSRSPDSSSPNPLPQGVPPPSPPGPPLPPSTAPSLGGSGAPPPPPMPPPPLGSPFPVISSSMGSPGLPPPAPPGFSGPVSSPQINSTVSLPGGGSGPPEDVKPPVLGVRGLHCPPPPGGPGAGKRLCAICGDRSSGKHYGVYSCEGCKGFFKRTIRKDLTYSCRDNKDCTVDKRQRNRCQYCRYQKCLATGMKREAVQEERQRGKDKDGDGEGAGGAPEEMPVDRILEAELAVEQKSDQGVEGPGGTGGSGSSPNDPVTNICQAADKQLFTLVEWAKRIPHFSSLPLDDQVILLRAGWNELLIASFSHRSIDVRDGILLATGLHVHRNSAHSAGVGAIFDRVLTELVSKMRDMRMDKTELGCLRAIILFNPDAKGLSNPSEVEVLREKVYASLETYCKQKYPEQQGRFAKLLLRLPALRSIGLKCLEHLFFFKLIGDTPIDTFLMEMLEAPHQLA
Method in brief: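 After a 24 h incubation with test chemical, transfected HepG2 cells carrying NR-Gal4 fusions and GAL4-UAS reporter transcription units yield RNA whose reporter cDNA is FAM-labelled, HpaI-cut and sized by capillary electrophoresis; increases over DMSO are scored.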

[10] = biological target: human Thyroid Receptor alpha (THRa1), THRA (gene 7067) (UniProt P10827); experiment: ATG_THRa1_TRANS: Attagene TRANS-FACTORIAL HepG2 Assay for human Thyroid Receptor alpha (THRa1) (AID 2283014; active = hit-call score of the fitted dose curve at least 0.9, where 1 is the maximum)
human Thyroid Receptor alpha (THRa1), THRA (gene 7067), sequence (P10827 whole entry, looked up, the tested form may be a part): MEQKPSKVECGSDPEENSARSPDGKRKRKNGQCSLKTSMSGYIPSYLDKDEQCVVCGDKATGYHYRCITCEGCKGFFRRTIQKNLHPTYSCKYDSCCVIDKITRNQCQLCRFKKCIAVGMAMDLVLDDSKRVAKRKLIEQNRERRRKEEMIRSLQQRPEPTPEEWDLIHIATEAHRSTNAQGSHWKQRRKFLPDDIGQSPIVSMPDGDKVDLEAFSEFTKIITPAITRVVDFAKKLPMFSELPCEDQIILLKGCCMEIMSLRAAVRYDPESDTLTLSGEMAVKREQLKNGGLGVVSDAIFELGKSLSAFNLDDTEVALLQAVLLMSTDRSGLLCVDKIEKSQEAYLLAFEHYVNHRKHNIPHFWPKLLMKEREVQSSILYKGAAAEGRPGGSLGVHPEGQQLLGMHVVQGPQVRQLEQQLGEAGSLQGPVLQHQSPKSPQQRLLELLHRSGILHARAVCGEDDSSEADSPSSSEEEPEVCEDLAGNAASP
Method in brief: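 HepG2 cells transiently transfected with chimeric NR-Gal4 and GAL4-UAS reporter units, dosed 24 h. Reporter mRNA quantified by RT-PCR, fluorescent labeling, HpaI digestion and capillary electrophoresis; gain-of-signal fit versus DMSO.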

Measured: AC50

E-selectin (Homo sapiens), sequence (P16581 whole entry, looked up): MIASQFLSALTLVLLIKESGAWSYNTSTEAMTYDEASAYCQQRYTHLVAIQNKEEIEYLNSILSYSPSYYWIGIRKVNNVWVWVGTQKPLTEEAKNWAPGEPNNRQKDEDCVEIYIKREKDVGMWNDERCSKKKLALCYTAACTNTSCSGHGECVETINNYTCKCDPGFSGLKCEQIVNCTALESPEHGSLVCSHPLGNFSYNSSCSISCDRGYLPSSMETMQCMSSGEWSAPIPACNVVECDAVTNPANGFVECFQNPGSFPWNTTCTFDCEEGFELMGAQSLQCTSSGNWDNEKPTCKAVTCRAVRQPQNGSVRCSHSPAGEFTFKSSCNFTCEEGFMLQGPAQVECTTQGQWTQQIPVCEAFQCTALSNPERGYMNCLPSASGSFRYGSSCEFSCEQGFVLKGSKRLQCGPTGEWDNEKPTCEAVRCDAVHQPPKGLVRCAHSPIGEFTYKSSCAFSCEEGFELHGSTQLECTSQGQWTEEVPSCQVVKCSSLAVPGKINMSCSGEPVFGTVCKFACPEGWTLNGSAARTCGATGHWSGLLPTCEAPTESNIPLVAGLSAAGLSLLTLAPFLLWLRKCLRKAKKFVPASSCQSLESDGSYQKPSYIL

Cc1cccc(N)c1
not listed: [8] | [9] | [10]
inactive: all other assays above

N#Cc1c(-c2ccc(Cl)cc2)[nH]c(C(F)(F)F)c1Br
active: [5] 7.11 µM | [6] 0.169 µM | [7] 0.14 µM
not listed: [3] | [10]
inactive: all other assays above

CCCCN(CC)C(=O)SCCC
inactive: [1] | [3]

Cc1ccc(N)cc1N
not listed: [1] | [8] | [10]
inactive: all other assays above

Nc1ccc(Cl)cc1
inactive: [3] | [8] | [4] | [5] | [6] | [7]

CC(O)C(F)(F)C(F)(F)F (stereo not drawn)
inactive: [2] | [4] | [5] | [6] | [7]

O=c1ssc(Cl)c1Cl
active: [4] 6.13 µM | [5] 12.2 µM | [6] 8.43 µM | [7] 3.92 µM
inactive: [2] | [10]

C/C(=N\NC(=O)Nc1cc(F)cc(F)c1)c1ncccc1C(=O)O
inactive: [2] | [9] | [10]

NNC(N)=S
inactive: [2] | [3] | [8] | [9]

ClC(Cl)c1ccccc1
not listed: [1] | [8] | [9]
inactive: all other assays above

CCC(C)(C)c1ccc(O)cc1
inactive: [2] | [8] | [4] | [5] | [6] | [7]

CCOC(=O)c1ccccc1C(=O)OCC
inactive: [3] | [9] | [4] | [5] | [6] | [7]

O=C(O)CF
inactive: [2] | [3] | [9]

CC(C)(C)c1ccc(O)cc1
active: [9] 69.3 µM
not listed: [1] | [3] | [10]
inactive: all other assays above

CC(Cl)(Cl)C(=O)O
inactive: [3] | [10] | [4] | [5] | [6] | [7]

ClC(Cl)=C(c1ccc(Cl)cc1)c1ccccc1Cl
active: [4] 20 µM | [5] 14.2 µM | [6] 12.1 µM | [7] 5.93 µM
inactive: [2]

O=C(O)C1C(C(=O)O)C2(Cl)C(Cl)=C(Cl)C1(Cl)C2(Cl)Cl (stereo not drawn)
inactive: [2] | [4] | [5] | [6] | [7]

CCOC(=O)c1ccccc1N
inactive: [2] | [3] | [10]

CCOP(=S)(S)OCC
inactive: [2] | [4] | [5] | [6] | [7]

CSC(C)(C)C=NO
inactive: [2] | [8] | [4] | [5] | [6] | [7]

C=C(C)C(=O)OCC1CO1 (stereo not drawn)
inactive: [2]

[N-]=[N+]=[N-]
inactive: [3] | [10] | [4] | [5] | [6] | [7]

CC(Cl)CN(C)C (stereo not drawn)
inactive: [2] | [8] | [4] | [5] | [6] | [7]

CC(=O)c1ccc(-c2ccccc2)cc1
inactive: [3] | [8] | [9]

Cn1[nH]nnc1=S
inactive: [2] | [8]

OCC1CO1 (stereo not drawn)
inactive: [3] | [10] | [4] | [5] | [6] | [7]

CCOP(=S)(OCC)SCn1nnc2ccccc2c1=O
active: [4] 20 µM
inactive: [3] | [8] | [5] | [6] | [7]

Cc1ccc(C(=O)Cl)cc1
inactive: [2] | [3] | [8]

CCOP(=S)(OCC)SCS(=O)(=O)CC
inactive: [1] | [4] | [5] | [6] | [7]

CC(C)(C)OOC(C)(C)C
inactive: [2] | [8] | [4] | [5] | [6] | [7]

Nc1cc2c3c(c1)C(c1ccccc1)=N[C@@H](NC(=O)c1cccnc1)C(=O)N3CC2
inactive: [2] | [3] | [4] | [5] | [6] | [7]

N#Cc1cc([N+](=O)[O-])ccc1N
inactive: [3] | [8] | [4] | [5] | [6] | [7]

CC(O)C#N (stereo not drawn)
inactive: [3] | [8]

c1ccc(OP(Oc2ccccc2)Oc2ccccc2)cc1
inactive: [3] | [4] | [5] | [6] | [7]

CCCCC(CC)COC(=O)c1c(Br)c(Br)c(Br)c(Br)c1C(=O)OCC(CC)CCCC (stereo not drawn)
inactive: [3] | [4] | [5] | [6] | [7]

Nc1ccc(Sc2ccc(N)cc2)cc1
inactive: [2] | [3] | [8] | [9]

COC(=O)C(F)(F)C(F)(F)OC(F)(C(F)(F)F)C(F)(F)OC(F)=C(F)F (stereo not drawn)
active: [9] 31.8 µM and 41.3 µM and 28.2 µM
not listed: [1]
inactive: all other assays above

N#Cc1ccc(O)cc1
inactive: [2] | [3] | [9]

O=C(O)C(F)(F)OC(F)(F)C(F)(F)OC(F)(F)F
inactive: [3] | [8] | [4] | [5] | [6] | [7]

COP(N)(=S)OC
inactive: [3] | [9] | [4] | [5] | [6] | [7]
